Compound activity deposited in PubChem BioAssay by National Center for Advancing Translational Sciences (NCATS).
AmpC inh no detg: inhibitors of E. coli AmpC beta-lactamase without detergent | P00811 | AmpC nitrocefin hydrolysis, absorbance 480 nm, 0.0001% Triton | actives 0.52% (n = 330,000) | Potency, µM (doses to about 57.1 µM), actives largely listed as inhibitors | AID 485341; further: nearly all actives have a fitted effect of over 20% in size
Target sequence (P00811 whole entry, looked up): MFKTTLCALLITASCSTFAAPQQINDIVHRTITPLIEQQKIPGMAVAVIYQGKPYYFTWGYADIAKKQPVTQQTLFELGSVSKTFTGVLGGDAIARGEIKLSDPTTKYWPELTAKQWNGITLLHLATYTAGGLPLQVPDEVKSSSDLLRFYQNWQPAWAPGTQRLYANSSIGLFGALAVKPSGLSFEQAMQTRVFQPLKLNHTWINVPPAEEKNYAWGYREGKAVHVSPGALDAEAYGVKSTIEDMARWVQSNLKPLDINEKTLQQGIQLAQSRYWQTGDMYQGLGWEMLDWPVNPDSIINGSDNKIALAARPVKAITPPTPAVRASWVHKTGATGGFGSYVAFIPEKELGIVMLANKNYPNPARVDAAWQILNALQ
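AmpC (5.3 nM in the dispensed reagent) in 20 mM phosphate pH 7.0 with 0.01% (detergent screen) or 0.0001% Triton X-100 was preincubated with compounds for 15 min at room temperature. Nitrocefin was then added from an 800 uM solution, and hydrolysis was followed at 480 nm.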
NS1 inh: blocks influenza NS1 protein function; actives 0.4% (n = 270,000); Potency, µM (doses to about 46.1 µM); calls by dose curve; further: actives are rising curves; nearly all actives have a fitted effect of over 50% in size
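Read-out: OD600 growth recovery of NS1-expressing budding yeast. Cells grown overnight at 30C in -URA glucose medium, washed, resuspended and diluted 1:100 in 2% galactose assay medium, pH 6.0. Same strain lacking NS1 served as positive control.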
CHX counter: affects cycloheximide protein synthesis inhibition readout, counter-screen; cell reporter, cycloheximide protein synthesis inhibition counterscreen; max response, %; actives 12% (n = 300,000); in the data active means max response mostly above about 13%, no sharp cut-off; inactive means mostly below about 14%; further: read at 38.3 µM for the half of the compounds with a filed dose
AmpC inh detg: AmpC beta-lactamase inhibition with detergent present | P00811 | AmpC hydrolysis of nitrocefin, absorbance 480 nm, 0.01% Triton | Potency, µM (doses to about 114 µM), actives largely listed as inhibitors | actives 0.041% (n = 370,000) | AID 485294; further: nearly all actives have a fitted effect of over 25% in size
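AmpC (5.3 nM in the dispensed reagent) in 20 mM phosphate pH 7.0 with 0.01% (detergent screen) or 0.0001% Triton X-100 was preincubated with compounds for 15 min at room temperature. Nitrocefin was then added from an 800 uM solution, and hydrolysis was followed at 480 nm.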
Shiga inhibitor: inhibitors of Shiga toxin in Vero cells; inhibition, % at 38.7 µM; Vero cells, Shiga toxin protein synthesis inhibition reporter; actives 9.2% (n = 290,000); in the data active means inhibition mostly above about 28%, no sharp cut-off; inactive means mostly below about 43%
Numbers stand for hits; n = inactive; u = inconclusive; x = not tested or not shown; + = active, no number. The sample as a whole holds a higher share of hits than the screen did. Unless noted, the call rests on the fitted dose curve; in most records, active means well fitted curve in the direction sought with a large enough effect; inconclusive means small, poorly fitted or top-dose-only effect, or another doubt; inactive means no such curve, though single readings can be large; an effect the other way counts as inactive or inconclusive.

SMILES	AmpC inh no detg	NS1 inh	CHX counter	AmpC inh detg	Shiga inhibitor
COCCCN1CC(=O)N2C(c3cccc(OC)c3OC)c3[nH]c4ccccc4c3C[C@H]2C1=O (stereo partly drawn)	n	n	n	n	n
O=C(NC1CC1)c1ccc(Cn2c(SCc3ccccc3F)nc3cccnc32)cc1	x	x	x	n	x
N#Cc1ccc(C(=O)Nc2ccccc2-c2nc3ccccc3s2)c(F)c1	x	x	x	n	x
O=C(CN1CCCc2ccccc21)N/N=C/c1c(O)ccc2ccccc12	n	n	33.5	n	48.1
CC(NC(=O)c1ccc(OC2CCN(S(=O)(=O)N(C)C)CC2)cc1)C1CC1 (stereo not drawn)	n	n	20.0	n	n
COc1ccc(/C=C/C(=O)NC(=S)Nc2ccc(Br)cn2)cc1	n	n	11	n	n
Clc1cccc2sc(N3CCCC3)nc12	n	n	20	n	+
Cc1ccc(NS(=O)(=O)c2ccc(C(=O)N3CCCCCCC3)cc2)cc1	n	n	41.0	n	99.4
CNC(=O)c1sc(-c2ccccn2)nc1C	n	x	n	n	n
COc1ccc(NC(=O)c2cccs2)c([N+](=O)[O-])c1	n	n	37.5	n	80.3
CC(C)[C@H](NC(=O)c1ccco1)C(=O)OCC(=O)c1ccc(Br)s1	n	x	x	x	x
CCOc1ccc(C(=O)NCc2ccc3c(c2)CCN3C(=O)c2ccc(C)cc2)cc1OCC	x	x	x	n	x
CCOc1ccc2oc(C(=O)N3CCN(c4ccccn4)CC3)c(C)c2c1	n	n	n	n	n
Cc1cccc(NC(=O)Nc2ccc(Br)cc2)n1	n	n	29	n	59
Cc1cc(C(=O)CN2C(=O)c3ccccc3C2=O)c(C)n1C1CC1	n	n	23.2	n	n
O=C(NCCc1ccccc1)C(=O)NCc1ccncc1	n	n	n	n	n
CC12CCC(=O)N1C(C(=O)Nc1nc3c(F)cc(F)cc3s1)CS2 (stereo not drawn)	n	n	21	n	n
COc1ccc(-c2csc(NC(=S)NC(=O)/C=C/c3ccc(C(C)C)cc3)n2)cc1OC	u	n	23	u	n
COCC(=O)Nc1nc2ccccc2s1	x	n	29	n	50
O=C(CSc1nc2cc(Cl)ccc2s1)c1ccco1	n	n	20	u	n
N=c1oc2ccc(Cl)cc2cc1C(=O)Nc1ccc(F)cc1	n	n	24	n	44
CC1(C)OC(=O)C(=NNc2ccc(C(=O)O)cc2)C(=O)O1	n	n	n	n	n
CN1CC(c2ccccc2Cl)C2(COc3ccccc3C2=O)C12C(=O)Nc1ccccc12 (stereo not drawn)	n	n	16.1	n	n
COc1ccc(NC(=O)C/C(C)=N/NC(=O)c2cccs2)c([N+](=O)[O-])c1	n	n	60.9	n	120.2
N#CC(C(=O)Nc1cccc(Cl)c1)=C1Nc2ccccc2N1	n	n	n	n	n
SMILES	AmpC inh no detg	NS1 inh	CHX counter	AmpC inh detg	Shiga inhibitor
CC(C)(C)n1ncc2c(=O)n(CC(=O)N3CCCc4ccccc43)cnc21	n	n	n	n	n
c1ccc(CSc2ncn(-c3ccccc3)n2)cc1	n	n	46	u	105
C=CCN1C(=O)S/C(=C\c2ccc(N3CCOCC3)cc2C)C1=O	n	n	35	n	n
CN(CC(=O)Nc1ccccc1C(=O)NC1CC1)Cc1ccco1	n	x	x	n	x
O=C(NC1CCCC1)c1cnn(-c2ccc(F)cc2F)c1C1CCNCC1	x	x	x	n	x
CCOC(=O)Cc1csc(NC(=O)/C=C/c2ccco2)n1	n	n	25	n	59
O=C(c1ccccc1Cl)N1CCCC(c2nc3c(nnn3Cc3ccc(F)cc3F)c(=O)[nH]2)C1 (stereo not drawn)	x	x	x	n	x
CCC(C)NC(=O)c1cc2c(=O)n(CC)c3ccccc3c2s1 (stereo not drawn)	n	n	11.6	n	n
CCCc1cc(C(=O)NNC(=S)NC(C)c2ccccc2)cs1 (stereo not drawn)	n	n	n	n	n
COc1cc(CNCCc2ccc(F)cc2)ccc1OCc1ccc(Cl)nc1	n	n	n	n	n
Cc1nn(C)c(Cl)c1C(=O)NCC(=O)Nc1ccc(C(C)C)cc1	n	n	n	n	n
CCN(CC)CC(C)CNC(=O)c1cc(-c2ccc(Br)s2)nc2ccccc12 (stereo not drawn)	x	x	x	n	x
Cc1ccc(COc2coc(CO)cc2=O)cc1	n	n	37.9	n	n
CC(C)Oc1ccc(C(=O)N2CCC(c3nc4ccccc4o3)CC2)cc1	x	x	x	n	x
Clc1cccc(CSc2nnc(-c3cccnc3)n2Cc2ccco2)c1	n	n	n	n	n
CC(C)C[C@H](NC(=O)N1CCn2c1nc1ccccc12)C(=O)N[C@H](Cc1ccccc1)C(=O)O	n	n	n	u	n
CC(C)CC(=O)NC(=S)Nc1ccccc1C(=O)Nc1ccccc1	n	n	n	n	n
Cc1c(C(=O)N2CCCCC2)oc2ccccc12	n	x	x	x	x
CCc1nnc(NS(=O)(=O)c2ccc(NCc3cc(Br)ccc3O)cc2)s1	n	n	n	n	n
Cc1[nH]c2ccccc2c1C(=O)CSC(=S)N(C)C1CCCCC1	n	n	n	u	n
O=C(Nc1ccccn1)Nc1ccccc1Cl	n	n	32.0	n	50.2
Cc1ccc(-c2ccc(/C=N/O)o2)cc1[N+](=O)[O-]	n	x	34.6	n	60.8
COc1c(C(=O)NNC(=O)c2ccccc2Cl)csc1Br	n	n	49	n	76
c1ccc(OCCCN2CCCC2)cc1	n	u	n	n	n
Cc1nc(-c2ccc3c(c2)OCO3)cs1	n	n	16	n	43
SMILES	AmpC inh no detg	NS1 inh	CHX counter	AmpC inh detg	Shiga inhibitor
CC1CCCCN1C(=O)/C=C/c1ccccc1[N+](=O)[O-] (stereo not drawn)	n	n	20.4	n	n
Cn1c(NC(=O)c2cc(-c3ccc4c(c3)OCO4)nc3ccccc23)cc(=O)n(C)c1=O	n	n	43.2	n	n
O=C(Nc1ccccc1N1CCCCC1)c1cc(S(=O)(=O)N2CCOCC2)ccc1F	n	x	x	u	x
O=C(N/N=C/c1cccnc1)c1ccc2ccccc2c1O	n	n	20	n	38
S=c1[nH]nc(-c2ccn[nH]2)n1-c1ccccc1Cl	n	n	28	n	72
Cc1cnc(NC(=O)Cc2c[nH]c3ccccc23)s1	n	n	67	n	n
O=C(CSc1nnc2ccccn12)NCc1ccc2c(c1)OCO2	n	n	n	n	n
